Shiga inhibitor: inhibitors of Shiga toxin in Vero cells; Vero cells, Shiga toxin protein synthesis inhibition reporter; inhibition, % at 38.7 µM; hit rate 9.2% among 290,000; AID 2315; in the data active = inhibition mostly above about 28%, no sharp cut-off; inactive = mostly below about 43%; note: 0% is about no effect
Pf growth 48h: P. falciparum growth inhibition at 48 hours (one generation). P. falciparum luciferase growth in erythrocytes, 48 h. hit rate 5.9% among 310,000. Potency, µM (highest dose often 28.7 µM), for inactives: at the highest dose activity change, negative = inhibition, most hits filed as inhibitors; note: potency is the fitted concentration of half-maximal effect; % is set by controls: 0 for no effect and ±100 for the full control effect
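Erythrocytes infected with P. falciparum carrying an integrated firefly luciferase reporter (2% hematocrit, 0.1% parasitemia final) were exposed to compounds in RPMI 1640 with 0.5% Albumax at 37 C, 5% CO2. Growth inhibition was scored as reduced luminescence.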
CHX counter: counter-screen for Shiga toxin inhibitors: cycloheximide protein synthesis inhibition | hit rate 12% among 300,000 | cell reporter, cycloheximide protein synthesis inhibition counterscreen | max response, %; in the data active = max response mostly above about 13%, no sharp cut-off; inactive = mostly below about 14%; note: read at 38.3 µM for the half of the compounds with a filed dose; 0% is about no effect
LmPK inh: blocks Leishmania mexicana pyruvate kinase activity. Q27686. purified LmPK, Kinase-Glo ATP luminescence, 1 h. Potency, µM (series often up to 57.5 µM), without a hit: at the top dose activity change, negative = inhibition, hits mostly inhibitors. hit rate 0.37% among 290,000; note: potency is the fitted concentration of half-maximal effect; % is set by controls: 0 for no effect and ±100 for the full control effect
Target sequence (Q27686 whole entry, looked up): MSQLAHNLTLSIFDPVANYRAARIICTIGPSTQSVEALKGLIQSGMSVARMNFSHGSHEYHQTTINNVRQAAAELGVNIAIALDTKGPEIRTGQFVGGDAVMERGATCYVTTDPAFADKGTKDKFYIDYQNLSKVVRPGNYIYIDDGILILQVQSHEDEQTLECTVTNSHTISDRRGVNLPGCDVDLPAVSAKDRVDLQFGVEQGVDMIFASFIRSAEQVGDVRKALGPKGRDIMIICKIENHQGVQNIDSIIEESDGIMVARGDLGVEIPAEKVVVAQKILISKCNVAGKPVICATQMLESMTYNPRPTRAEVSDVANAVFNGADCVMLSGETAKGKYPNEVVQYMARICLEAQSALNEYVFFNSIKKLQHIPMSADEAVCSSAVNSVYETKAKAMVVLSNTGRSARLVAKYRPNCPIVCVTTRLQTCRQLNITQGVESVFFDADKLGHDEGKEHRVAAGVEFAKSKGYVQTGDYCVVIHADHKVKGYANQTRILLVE
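Purified LmPK (0.1 nM) converted ADP (0.1 mM) to ATP with PEP (0.5 mM) in imidazole buffer pH 7.2 with KCl and MgCl2, 1 h at room temperature. ATP was read by Kinase-Glo luminescence; data normalized to uninhibited and no-enzyme controls.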
Pf growth 96h: inhibits malaria parasite growth, 96 h; P. falciparum luciferase reporter growth, 96 h; Potency, µM (titrated, usually from 28.7 µM), without a hit: at the top dose activity change, negative = inhibition, hits mostly inhibitors; hit rate 6.9% among 320,000; AID 504834; note: potency is the fitted concentration of half-maximal effect; % is set by controls: 0 for no effect and ±100 for the full control effect
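Cell-based qHTS: luciferase-tagged P. falciparum in erythrocytes (2% hematocrit, 0.05% parasitemia final) incubated with compounds for 96 hours, 37 C, 5% CO2; luciferase detection reagent then added and luminescence measured.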
The depositor's hits bear a star; ? = inconclusive; . = not tested or not shown; [ ] = dose if it differs, or a comment. Shown are actives, neighbours in structure and some others; about 22% of the full set was active somewhere. Unless noted, calls come from the whole dose curve; as a rule, active = well fitted inhibition curve with a large enough effect; inconclusive = small, poorly fitted or top-dose-only effect, or another doubt; inactive = no such curve, though single readings can be large or run the other way.

SMILES	Shiga inhibitor	Pf growth 48h	CHX counter	LmPK inh	Pf growth 96h
Cc1nc([N+](=O)[O-])c(SCC(N)=O)n1Cc1ccccc1	-12.0	-5.0%	1.7	-3.6%	28.5%
O=C(Cn1nnc(-c2cccs2)n1)NCc1ccccc1	16.5	1.3%	21.3	-2.1%	4.7%
COc1ccc(/C=N/NC2=NCCCCC2)cc1	13.2	.	10.3	0.5%	40.5%
CC(=O)c1c(C)[nH]c(C(=O)Nc2ccc(C)c(S(=O)(=O)N(C)C)c2)c1C	-8.3	233.2%	-1.7	-3.5%	-6.6%
O=C1NCCN(Cc2ccoc2)C1CC(=O)N(Cc1ccccc1)CC1CCC1 (stereo not given)	34.1	16.3%	13.1*	6.2%	?
NS(=O)(=O)c1ccc(CNc2ccc3ccccc3n2)cc1	88.2*	46.4%	12.1	-0.6%	40.2%
O=C(NCc1ccccc1)C1CCCN(C(=O)Nc2ccccc2)C1 (stereo not given)	52.9	31.3%	10.8*	-6.4%	33.7%
Cc1cc(-n2c(C)cc(C(=O)CN3C(=O)NC4(CCCC4)C3=O)c2C)no1	22.9	?	26.8*	0.1%	7.0%
CCN(CC)S(=O)(=O)c1ccc(/C=C/C(=O)OCC(=O)NCc2cccs2)cc1	.	?	.	.	3.3%
S=c1[nH]nc(Cc2ccccc2)n1-c1cccc2ccccc12	-1.0	30.7%	-4.4	10µM*	-4.3%
O=C(C1CCCO1)N1CCN(c2c3c(nc4cc(-c5ccc(F)cc5)nn24)CCC3)CC1 (stereo not given)	-10.3	?	1.9	0.8%	?
COc1cc(/C=N/Nc2ccc(Cl)nn2)cc(OC)c1O	4.7	-19.5%	5.6	-7.5%	?
C=CCc1cc(/C=N/NC(=O)CSc2nnc(CCCc3ccc(OC)cc3)o2)cc(OC)c1O	-17.2	.	-1.8	-0.6%	0.0586µM*
COc1ccc(/C=N/n2nnnc2N)c(OC)c1	28.4*	59.0%	22.8*	-1.9%	91.6%
Cc1ccc(CNc2ccc([N+](=O)[O-])cc2C(N)=O)cc1	.	63.8%	.	.	27.3%
CCN(CCNC(=O)C1CCN(S(C)(=O)=O)CC1)c1ccccc1	-6.4	-2.0%	-0.9	1.2%	4.65µM*
Cc1ccc(-n2ncc3c(=O)n(CC(=O)NC4CCCCC4)cnc32)cc1C	18.7	-5.1%	17.0	3.6%	?
S=c1nc(COc2ccccc2)[nH]c2ccccc12	116.3*	?	58.1*	-4.1%	?
CCOc1ccc(NC(=O)c2ccc(N3CC4CC(C3)c3cccc(=O)n3C4)c(NC(=O)c3cccnc3)c2)cc1 (stereo not given)	-2.2	?	-3.9	-0.7%	-3.5%
COc1cc(/C=N/NC(=O)CN2CCOCC2)ccc1OCc1ccccc1	16.3	-11.4%	17.1	-3.3%	?
Cc1ccc(N(O)C(=O)NCCCCNC(=O)N(O)c2ccc(C)cc2)cc1	51.6*	?	35.9*	-9.0%	24.4%
O=C(Nc1ccccc1Cl)c1cc(=O)c2ccccc2o1	.	102.5%	30.1*	6.5%	11.7µM*
CCC(=O)N(CCC1(c2ccccc2OC)CCOC(C(C)C)C1)Cc1ccco1 (stereo not given)	30.5	10.4µM*	26.3*	5.0%	10.4µM*
COc1ccc(CCn2c(C)cc(C(=O)CCl)c2C)cc1OC	-24.0	?	-2.0	6.0%	?
COc1ccc(/C=N/Nc2cc(C)nc(N)n2)cc1	66.9*	9.28µM*	31.6*	4.1%	-2.2%
SMILES	Shiga inhibitor	Pf growth 48h	CHX counter	LmPK inh	Pf growth 96h
COc1cc(/C=N/Nc2nc3ccccc3[nH]2)cc(OC)c1O	73.5	1.65µM*	18.0*	-20.0%	0.928µM*
CCCCNC(=O)C1CCN(S(=O)(=O)c2c(C)noc2/C=C\c2ccc(OC)cc2)CC1	-8.5	.	-4.4	1.8%	10.4µM*
CC(=O)N(/N=C1\Sc2ccccc2C1=O)c1cccc(C)c1	141.6*	?	58.2*	-4.4%	?
CC1OC(Oc2ccc3ccc(=O)oc3c2-c2c(O)ccc3cc(Oc4ccc5ccc(=O)oc5c4)c(=O)oc23)C(O)C(O)C1O (stereo not given)	-9.6	-10.3%	-4.1	-3.3%	?
O=C(Cc1ccccc1)Nc1ccc(NC(=O)c2ccco2)nc1	105.3*	164.5%	44.5*	4.6%	2.1%
CC(C)c1ccc(NC(=O)COC(=O)c2cc(=O)[nH]c3ccccc23)cc1	.	45.6%	.	.	36.5%
O=C(Nc1cccc(F)c1)/C(=C/c1ccco1)NC(=O)c1ccco1	25.5	-2.9%	20.3*	-9.7%	-25.9%
Cc1cc(C)n2nc(SCCOc3ccccc3)nc2n1	74.8	89.1%	11.1*	4.3%	2.5%
C=CCn1c(N/N=C/c2ccc(O)cc2)nc2ccccc2c1=O	153.3*	47.2%	35.5*	-15.7%	3.9%
CC12CCC(C(=O)N(NC(=O)c3ccccc3Cl)C1=O)C2(C)C (stereo not given)	-4.6	31.5%	-0.4	-1.9%	-3.6%
Cc1ccc(C(=O)N2CCN(c3nc4ccccc4n3C)CC2)cc1	13.3	?	4.3	0.0%	8.6%
CCCC(=O)Nc1ccc2c(c1)COC2=O	24.6	53.5%	6.1	6.7%	126.9%
COc1ccc(CCNCc2ccc(OCC(=O)N3CCCCC3)c(OC)c2)cc1OC	1.0	-16.7%	-2.2	4.9%	-5.6%[5.75 µM]
COc1ccc(Cc2nnc(NC(=O)Nc3ccccc3F)s2)cc1OC	-10.7	?	-1.3	2.5%	11.7µM*
CC(NC(=O)CN1C(=O)NC(Cc2ccccc2)(Cc2ccccc2)C1=O)C12CC3CC(CC(C3)C1)C2 (stereo not given)	-14.4	.	0.8	4.1%	11.7µM*
COc1ccc(S(=O)(=O)N2CCOCC2)cc1C(=O)NC1CCCCCC1	.	-24.5%	.	.	?
N#CC(C#N)=Cc1cccn1-c1ccc(S(N)(=O)=O)cc1	-6.5	-9.1%	3.7	-6.3%	-15.6%
CC(C)(C)c1ccc(C(=O)NNC(=O)c2cccc(Br)c2)cc1	26.8	42.9%	15.8*	-0.5%	19.8%
Cc1ccc(N=C2NC(=O)/C(=C/c3cccn3C)S2)cc1	79.4*	95.2%	37.0*	-1.5%	?
COc1ccc(C(CNC(=O)c2cccc(NS(=O)(=O)c3ccccc3)c2)N(C)C)cc1 (stereo not given)	26.6	-12.0%	16.0*	-0.9%	-28.0%
c1ccc(CSc2ncn(-c3ccccc3)n2)cc1	105.2*	205.1%	45.8*	-3.8%	-23.6%
